The entries come from a sample that favours hits as a whole.
Pf Dd2 inh: Plasmodium falciparum Dd2 growth inhibition | P. falciparum Dd2 growth, SYBR Green, 72 h | Potency, µM (doses to about 28.9 µM), for the others: at the highest dose activity, negative = inhibition, most hits filed as inhibitors | actives 4.3% (n = 120,000) | AID 1347417; active = well fitted inhibition curve with a large enough effect;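 also: plate controls were DMSO vehicle for no effect and reference drug for full effect; nearly all actives have a fitted effect of over 65% in size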
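Readout: SYBR Green fluorescence, 485 nm excitation, 535 nm emission, after ~16 h lysis at 37C. Before that, Dd2-infected red cells (2.5% hematocrit) grew 72 h with compound, 29 uM top final concentration.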
Numbers without * were called inactive; i = inactive; [ ] = another dose, or the depositor's remark. Potency is read from the fitted curve at half-maximal effect.

SMILES	Pf Dd2 inh
CCOc1cc(=O)n2c(c1C(=O)Nc1cc(Cl)c(OC)cc1OC)CCCC2	-24%
c1ccc2c(c1)CCN2c1nccnc1OC1CCNC1 (stereo not given)	7.9µM*
Cc1ccc(N2C(=O)c3n[nH]c(C)c3C2c2ccc(C(C)C)cc2)cc1 (stereo not given)	i
COc1cccc(-c2cc3c(ccn3C)c(C(=O)NCc3c(C)cc(C)[nH]c3=O)n2)c1	10µM*
Cc1nnc(C2CCCCCN2C(=O)c2nn(C)c3ccccc23)o1 (stereo not given)	-3%
O=C1NCCOCCN(C(=O)COc2ccccc2)[C@H]2CCC[C@@H]12	48%
O=C(COc1cccc(-c2nnc3n2CCCC3)c1)N1CCN(c2ccccc2F)CC1	5µM*
Cc1ccc(CNC(=O)C2CCN(C(=O)c3nnn4cc(C)[nH]c(=O)c34)CC2)cc1	i
CCn1cc(C(=O)N2CCC3(CCCN(C)C3=O)C2)cn1 (stereo not given)	-5%
COc1ccc(N2CCN(C(=O)c3cn(C4CCCCC4)c(=O)c4c3c3ccccc3n4C)CC2)cc1	5µM*
Cc1ccncc1-c1c(C)nn2c1N(Cc1cccc(O)c1)CCC2	i
C[C@]1(CO)C2CC[C@@H](O)[C@@H](CC(=O)N3CCCC3)[C@]2(C)CC[C@H]1OC(=O)Nc1ccccc1 (stereo not given in full)	8.9µM*
CN(c1ccccc1)c1ccc2nnc(-c3cc(C(=O)NCc4ccncc4)ccn3)n2n1	-5%[44.1 µM]
NCC(=O)N1Cc2ccccc2CC12CCCN(C(=O)c1ccccc1)C2 (stereo not given)	8.9µM*
Cc1nnc(N2CCC(C(=O)N3CCCCC3)CC2)c2nn(-c3ccc(Cl)cc3)c(C)c12	10µM*
CC(C)CCNC(=O)Cn1c(-c2cccs2)cc2cc(F)ccc21	4.5µM*
COc1ccccc1CCN1CCC(CN(C)Cc2n[nH]c(C)n2)CC1	14%
COc1c(F)cccc1C(=O)N1CCC(Cc2ccc(C(=O)O)cc2)C1 (stereo not given)	-15%
Cc1c(-c2ccc(F)cc2)[nH]c2ccc(CNC(=O)CN3CCOC3=O)cc12	-14%
CN(C)C(=O)N1CCCC(CCc2ccccc2C(F)(F)F)C1 (stereo not given)	-24%
COc1ccc(-n2nc(C3CCN(Cc4ccc(F)cc4)CC3)[nH]c2=O)cc1	i
O=C(C1CCN(Cc2ccco2)CC1)N1CCC2(CCCNC2=O)C1 (stereo not given)	-11%
COc1ccc(C(=O)N2CCC(C(NC(=O)c3cccc(OC)c3)C(=O)N3CCCC3)CC2)cc1 (stereo not given)	i
O=C(Nc1ccc(C(F)(F)F)cc1)c1cc(S(=O)(=O)NC2CCCCC2)ccc1F	7.1µM*
CCN(C(=O)Cn1cnc2onc(-c3ccc(F)cc3)c2c1=O)c1cc(C)ccc1C	10µM*
SMILES	Pf Dd2 inh
Cc1ccc(C(C(=O)NCc2c(C)n[nH]c2C)N(C)C)cc1 (stereo not given)	1%
Cc1sc2ccn(C)c(=O)c2c1C(=O)NC1CCN(Cc2ccccc2)CC1	-4%
CC(C)c1nnc(C2CN(C(=O)Cc3ccc(Br)cc3)CC23CCOCC3)o1 (stereo not given)	13%
COc1cccc(C(=O)N2CCC(C(NC(=O)c3cccs3)C(=O)NCC(C)C)CC2)c1 (stereo not given)	i
O=C1COc2ccc(Nc3ccccc3F)nc2CN1Cc1ccc(F)cc1	-9%[44.1 µM]
COc1ccc(Cl)cc1NC(=O)CSC1=Nc2ccccc2C2=NC(CCC(=O)NCc3ccc(F)cc3)C(=O)N12 (stereo not given)	-23%
O=C1NCCCCCN(C(=O)C2CCCCC2)[C@H]2CCCC[C@@H]12	i
CCCN1C(=O)c2[nH]nc(-c3ccccc3O)c2C1c1cccc(OCc2ccccc2)c1 (stereo not given)	4.5µM*
COCC(=O)N1CCc2nc(C(C)C)nc(-c3ccc(OC)cc3)c2CC1	-11%
Cc1cc2nc3n(c(=O)c2n1CC(=O)Nc1ccccc1)CCCCC3	i
COc1ccc(C2Cn3nnc(-c4nc(-c5ccccc5C)no4)c3CO2)cc1 (stereo not given)	i
Cc1nc(C)c(C(=O)N2CCOCC(O)(CN3CCCC3)C2)s1 (stereo not given)	-8%
CCN(CC)S(=O)(=O)c1ccc2nc(NC(=O)c3cncc(Br)c3)sc2c1	20%[0.594 µM]
CS(=O)(=O)N1CCc2ccc(C(=O)NCc3ccc(N4CCOCC4)cc3)cc21	i
CN(Cc1ccccc1)C(=O)C[C@@H]1O[C@H](CNC(=O)C2CCCC2)[C@@H](O)[C@H]1O	23%[44.1 µM]
CCCC1=Nc2cc(C(=O)NCCc3ccc(OC)cc3OC)ccc2Sc2ccccc21	-17%
CC1(C(=O)NCCCN2CCc3ccccc3C2)CCCCC(=O)N1 (stereo not given)	-13%
Cc1cc(CC(C)n2ccnc2-c2cc3n(n2)CCCNC3)n[nH]1 (stereo not given)	-3%
Cc1cc(S(=O)(=O)N2CCC(CC(=O)NCc3ccccc3)C2)ccc1F (stereo not given)	-10%
O=C(NC[C@H]1O[C@H](Cc2cc(-c3ccc(F)cc3)on2)CC[C@@H]1O)C1CCC1	i
COc1ccccc1C(=O)N[C@@H]1CN(Cc2ccncc2)C[C@H]1CN(C)C	-21%
CN(C(=O)Nc1ccc(Cl)cc1)C1CCCc2ccccc21 (stereo not given)	-12%[44.1 µM]
CC(C)(C)c1nnc2n1C(C(=O)N1CCCC1)CC2 (stereo not given)	3%[44.1 µM]
COc1ccc(C(=O)N2CCCC3(C2)C(=NC2CCCC2)NC(=O)N3c2cccc(OC)c2)cc1 (stereo not given)	8%
CN1CCN(C(=O)c2ccc(-c3ccc(N4CCSCC4)nc3)cc2)CC1	i
SMILES	Pf Dd2 inh
CNC(=O)c1cc(-c2cnn(C)c2)cc2c1OCCN2Cc1cccnc1	-11%[44.1 µM]
O=C(NCC(c1cccnc1)N1CCN(Cc2ccccc2)CC1)C(=O)Nc1cccc(Cl)c1 (stereo not given)	4µM*
COc1ccc(-c2noc([C@@H]3C[C@H](NCc4ccc(N(C)C)cc4)CN3C)n2)cc1	13µM*
Cc1cc(C)cc(-c2ccc(CN)cc2)c1	11µM*
COc1ccc(CN2CC3(CCN(S(=O)(=O)Cc4ccccc4F)CC3)C2=O)cc1	-1%
CCN(CC)C1CCOC2(CCN(C(=O)C(C)C)CC2)C1 (stereo not given)	-2%
Cn1c2c(c3cc(F)ccc31)CN(C(=O)Nc1ccc(F)c(Cl)c1)CC2	-27%
Cc1cc(C(=O)NCC2Cn3cccc3C(=O)N2Cc2ccccc2)n(C)n1 (stereo not given)	35%
CN(C)C(=O)C1CN(C(=O)Nc2ccc(F)cc2)CC12CCOCC2 (stereo not given)	17%
COc1ccc(OCC(=O)NCC(c2ccc(OC)cc2)N2CCOCC2)cc1 (stereo not given)	-1%
O=C(Cn1ccnc1)N1CCC(N2C(=O)C3(CCCC3)C2c2ccccc2)CC1 (stereo not given)	-7%
COC1C(=O)N(C2CCN(Cc3ccc(F)cc3F)CC2)C12CCOCC2 (stereo not given)	-8%
OC1(c2csc(CN3CCc4ccccc4C3)n2)CCN(C2CCC2)CC1	10µM*
O=C(Nc1ccc2ncnc(N3CCCCC3)c2c1)c1ccc(F)cc1	i
O=C(C#Cc1ccccc1)NC1CCCc2c1cnn2-c1ccc(F)cc1F (stereo not given)	-14%
CCCOc1ccc(CNC(=O)c2ccc(-n3c(C)cc4c3CCC(C)C4)cc2)cc1 (stereo not given)	432%[5.79 µM]

Screening data as filed in PubChem.
